# Measurements published in ChEMBL document CHEMBL3988442, “University of Dundee, Small-Polar-MMV Screening Library” (2021).
# For some of these results: Measured potencies and affinities stand elsewhere.
# How the values were obtained:
# Design in all cases: scale not given: direction of the effect not stated beside the values
# [1] = target: Protein translocase subunit SecA (Escherichia coli (strain K12)) (UniProt P10408); assay: Assay to Identify E. coli SecA ATPase Inhibitors; assay type: functional; conditions: 30 µM
# [2] = target: T1, Ubiquitin-activating enzyme e1, putative (Leishmania donovani (strain BPK282A1)) (UniProt E9BSI1); assay: Leishmania donovani Ubiquitin Activating Enzyme (LdE1); assay type: functional; conditions: 30 µM
# T1 sequence (whole entry): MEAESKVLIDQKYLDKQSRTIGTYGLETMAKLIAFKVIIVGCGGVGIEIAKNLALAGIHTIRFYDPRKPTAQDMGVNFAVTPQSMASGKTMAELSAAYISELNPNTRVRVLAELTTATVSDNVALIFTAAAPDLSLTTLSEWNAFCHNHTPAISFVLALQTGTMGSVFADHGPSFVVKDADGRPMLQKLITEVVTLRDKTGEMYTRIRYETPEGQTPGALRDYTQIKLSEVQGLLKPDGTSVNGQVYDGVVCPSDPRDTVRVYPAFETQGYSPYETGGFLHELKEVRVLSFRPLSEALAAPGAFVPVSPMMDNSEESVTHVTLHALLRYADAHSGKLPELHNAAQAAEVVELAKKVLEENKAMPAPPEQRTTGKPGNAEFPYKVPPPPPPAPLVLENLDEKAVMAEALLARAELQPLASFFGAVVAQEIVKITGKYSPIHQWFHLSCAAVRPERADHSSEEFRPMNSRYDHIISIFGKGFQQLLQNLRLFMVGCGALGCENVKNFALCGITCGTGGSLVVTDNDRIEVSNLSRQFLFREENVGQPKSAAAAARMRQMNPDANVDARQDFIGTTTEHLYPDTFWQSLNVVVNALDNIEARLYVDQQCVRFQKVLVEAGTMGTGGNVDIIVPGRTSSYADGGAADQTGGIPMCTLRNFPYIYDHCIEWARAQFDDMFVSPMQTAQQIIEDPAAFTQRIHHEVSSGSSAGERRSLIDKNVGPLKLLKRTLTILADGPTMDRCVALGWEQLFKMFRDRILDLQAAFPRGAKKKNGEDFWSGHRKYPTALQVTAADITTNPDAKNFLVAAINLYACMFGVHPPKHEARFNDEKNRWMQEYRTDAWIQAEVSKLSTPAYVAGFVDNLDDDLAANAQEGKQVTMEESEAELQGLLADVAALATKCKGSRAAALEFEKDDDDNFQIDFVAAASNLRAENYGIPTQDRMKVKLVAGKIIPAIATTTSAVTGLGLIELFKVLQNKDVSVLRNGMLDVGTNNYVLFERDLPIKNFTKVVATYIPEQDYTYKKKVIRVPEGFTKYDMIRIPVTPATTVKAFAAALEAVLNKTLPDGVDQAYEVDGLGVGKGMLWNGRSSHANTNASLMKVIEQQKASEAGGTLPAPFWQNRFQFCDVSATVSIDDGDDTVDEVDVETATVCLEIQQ
# [3] = target: AMP-activated protein kinase, AMPK (Homo sapiens) (UniProt P54646+O43741+P54619+Q9UGJ0+Q9Y478+Q13131+Q9UGI9); assay: AMP-dependent Kinase enzyme assay. An in vitro enzyme assay that detects ADP turnover that is directly proportional to AMPK activity. This uses naive AMPK that is activated during the assay with MK-8722; assay type: functional; conditions: 30 µM
# [4] = target: Sialic acid-binding Ig-like lectin 9 (Homo sapiens) (UniProt Q9Y336); assay: Hs-Siglec9 ALPHAscreen SOP 20170721; conditions: 10 µM
# Trypanosoma cruzi = assay: Trypanosoma cruzi phosphomannomutase and mannose-1-phosphate guanylyltransferase assay; assay type: functional; conditions: 10 µM
# [5] = target: T2, Arginase-2, mitochondrial (Homo sapiens) (UniProt P78540); assay: in vitro enzyme assay to detect the production of urea directly proportional to the activity of Arginase II; assay type: functional; conditions: 33.3 µM; further: in the data most compounds retested in dose-response had high values
# T2 sequence (whole entry): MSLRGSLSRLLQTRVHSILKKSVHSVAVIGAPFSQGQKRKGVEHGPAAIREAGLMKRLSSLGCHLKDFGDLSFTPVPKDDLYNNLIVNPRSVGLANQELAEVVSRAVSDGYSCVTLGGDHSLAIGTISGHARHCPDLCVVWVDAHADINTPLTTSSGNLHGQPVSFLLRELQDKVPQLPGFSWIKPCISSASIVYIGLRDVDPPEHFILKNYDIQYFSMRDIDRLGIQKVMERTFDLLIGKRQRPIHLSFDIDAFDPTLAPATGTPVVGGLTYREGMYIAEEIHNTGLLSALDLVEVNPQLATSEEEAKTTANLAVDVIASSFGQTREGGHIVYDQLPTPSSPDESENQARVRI
# [6] = target: T3, Proteasome subunit beta (Trypanosoma cruzi) (UniProt O96673); assay: Trypanosoma cruzi proteasome chymotrypsin-like activity (TcProtChymo) assay.; further: in the data most compounds retested in dose-response had high values; assay type: functional; conditions: 9.37 µM
# T3 sequence (whole entry): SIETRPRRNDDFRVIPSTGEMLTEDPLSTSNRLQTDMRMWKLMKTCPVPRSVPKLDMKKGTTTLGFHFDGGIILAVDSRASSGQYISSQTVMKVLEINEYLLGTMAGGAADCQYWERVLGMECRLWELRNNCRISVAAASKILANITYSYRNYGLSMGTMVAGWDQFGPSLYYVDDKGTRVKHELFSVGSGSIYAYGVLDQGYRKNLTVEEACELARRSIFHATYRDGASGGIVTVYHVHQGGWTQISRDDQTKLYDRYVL
# Homo sapiens = species on record: Homo sapiens; assay: To identify inhibition of the IFN signalling (Jak-Stat) pathway via expression of an eGFP reporter gene under the control of an IFN-stimulated response element (ISRE) containing MxA promoter.; assay type: functional; conditions: 30 µM
# [7] = target: T4, Tyrosyl-tRNA synthetase, putative (Trypanosoma cruzi (strain CL Brener)) (UniProt Q4DSP6); assay: Trypanosoma cruzi tyrosyl tRNA synthetase (TcYRS) _High Tyrosine SOP; assay type: functional; conditions: 30 µM; further: in the data most compounds retested in dose-response had high values
# T4 sequence (whole entry): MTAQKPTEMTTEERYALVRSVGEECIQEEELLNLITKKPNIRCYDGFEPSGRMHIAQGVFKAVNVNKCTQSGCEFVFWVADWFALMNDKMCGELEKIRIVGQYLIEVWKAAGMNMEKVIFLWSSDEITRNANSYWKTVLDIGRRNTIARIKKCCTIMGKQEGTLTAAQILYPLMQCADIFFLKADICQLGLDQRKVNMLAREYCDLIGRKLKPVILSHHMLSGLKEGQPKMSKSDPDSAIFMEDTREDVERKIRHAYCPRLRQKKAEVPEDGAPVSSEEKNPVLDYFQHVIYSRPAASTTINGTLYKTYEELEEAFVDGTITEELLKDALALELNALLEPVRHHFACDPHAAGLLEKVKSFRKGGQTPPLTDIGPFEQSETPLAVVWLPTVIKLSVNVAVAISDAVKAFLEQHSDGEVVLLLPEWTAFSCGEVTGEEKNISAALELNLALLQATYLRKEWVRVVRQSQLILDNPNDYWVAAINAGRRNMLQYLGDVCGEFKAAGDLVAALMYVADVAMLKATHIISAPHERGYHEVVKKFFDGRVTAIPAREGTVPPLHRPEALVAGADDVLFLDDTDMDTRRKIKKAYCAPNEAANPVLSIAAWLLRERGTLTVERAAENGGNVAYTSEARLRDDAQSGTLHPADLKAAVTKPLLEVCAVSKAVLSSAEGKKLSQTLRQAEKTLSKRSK
# [8] = target: T4, Tyrosyl-tRNA synthetase, putative (Trypanosoma cruzi (strain CL Brener)); assay: Trypanosoma cruzi tyrosyl tRNA synthetase (TcYRS) SOP; assay type: functional; conditions: 30 µM
# [9] = target: Chromo domain-containing protein 1 (Saccharomyces cerevisiae (strain ATCC 204508 / S288c) (Baker's yeast)) (UniProt P32657); assay: ScCHD-1 Enzyme Inhibition Assay; assay type: functional; conditions: 30 µM; further: in the data most compounds retested in dose-response had high values
# Sequence of Chromo domain-containing protein 1 (Saccharomyces cerevisiae (strain ATCC 204508 / S288c) (Baker's yeast)) (P32657 whole entry, the tested form may be a part): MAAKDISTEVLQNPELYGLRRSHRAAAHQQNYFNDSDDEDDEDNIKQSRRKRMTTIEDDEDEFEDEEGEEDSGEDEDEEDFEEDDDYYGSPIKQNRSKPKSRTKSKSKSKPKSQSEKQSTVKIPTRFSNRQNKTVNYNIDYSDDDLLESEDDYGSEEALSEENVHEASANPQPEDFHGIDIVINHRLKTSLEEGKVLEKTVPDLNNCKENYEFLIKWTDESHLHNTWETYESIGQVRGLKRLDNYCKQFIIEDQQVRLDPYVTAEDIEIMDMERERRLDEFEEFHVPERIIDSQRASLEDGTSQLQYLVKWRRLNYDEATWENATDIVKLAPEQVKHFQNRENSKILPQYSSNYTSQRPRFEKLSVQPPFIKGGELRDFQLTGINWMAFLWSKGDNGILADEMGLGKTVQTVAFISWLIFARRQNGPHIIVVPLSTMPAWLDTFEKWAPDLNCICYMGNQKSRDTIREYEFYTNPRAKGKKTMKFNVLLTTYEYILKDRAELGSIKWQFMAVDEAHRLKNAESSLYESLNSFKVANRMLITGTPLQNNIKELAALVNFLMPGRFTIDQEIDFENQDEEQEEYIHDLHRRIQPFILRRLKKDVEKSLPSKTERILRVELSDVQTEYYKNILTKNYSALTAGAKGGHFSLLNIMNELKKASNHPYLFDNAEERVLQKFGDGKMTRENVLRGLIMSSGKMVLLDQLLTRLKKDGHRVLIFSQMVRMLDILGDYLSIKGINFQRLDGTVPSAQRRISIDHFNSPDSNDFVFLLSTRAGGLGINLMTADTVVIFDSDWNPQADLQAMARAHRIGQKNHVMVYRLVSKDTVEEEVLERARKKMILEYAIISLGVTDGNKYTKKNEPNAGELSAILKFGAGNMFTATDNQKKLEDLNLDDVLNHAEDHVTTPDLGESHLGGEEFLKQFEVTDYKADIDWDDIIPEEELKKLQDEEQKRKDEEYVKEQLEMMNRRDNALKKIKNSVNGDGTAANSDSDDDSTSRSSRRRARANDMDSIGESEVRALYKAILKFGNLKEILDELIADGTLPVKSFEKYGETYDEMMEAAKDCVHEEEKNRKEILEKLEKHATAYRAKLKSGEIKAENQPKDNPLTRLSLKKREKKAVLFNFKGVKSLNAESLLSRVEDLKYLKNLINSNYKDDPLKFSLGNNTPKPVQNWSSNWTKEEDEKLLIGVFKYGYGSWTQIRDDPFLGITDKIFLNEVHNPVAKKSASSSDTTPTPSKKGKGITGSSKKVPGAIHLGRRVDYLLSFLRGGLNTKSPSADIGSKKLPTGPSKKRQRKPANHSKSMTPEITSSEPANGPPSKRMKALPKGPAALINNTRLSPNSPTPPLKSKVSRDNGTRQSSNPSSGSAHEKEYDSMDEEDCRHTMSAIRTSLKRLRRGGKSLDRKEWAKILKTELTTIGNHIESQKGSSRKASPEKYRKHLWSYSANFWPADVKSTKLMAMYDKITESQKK
# Sequence of Protein translocase subunit SecA (Escherichia coli (strain K12)) (P10408 whole entry): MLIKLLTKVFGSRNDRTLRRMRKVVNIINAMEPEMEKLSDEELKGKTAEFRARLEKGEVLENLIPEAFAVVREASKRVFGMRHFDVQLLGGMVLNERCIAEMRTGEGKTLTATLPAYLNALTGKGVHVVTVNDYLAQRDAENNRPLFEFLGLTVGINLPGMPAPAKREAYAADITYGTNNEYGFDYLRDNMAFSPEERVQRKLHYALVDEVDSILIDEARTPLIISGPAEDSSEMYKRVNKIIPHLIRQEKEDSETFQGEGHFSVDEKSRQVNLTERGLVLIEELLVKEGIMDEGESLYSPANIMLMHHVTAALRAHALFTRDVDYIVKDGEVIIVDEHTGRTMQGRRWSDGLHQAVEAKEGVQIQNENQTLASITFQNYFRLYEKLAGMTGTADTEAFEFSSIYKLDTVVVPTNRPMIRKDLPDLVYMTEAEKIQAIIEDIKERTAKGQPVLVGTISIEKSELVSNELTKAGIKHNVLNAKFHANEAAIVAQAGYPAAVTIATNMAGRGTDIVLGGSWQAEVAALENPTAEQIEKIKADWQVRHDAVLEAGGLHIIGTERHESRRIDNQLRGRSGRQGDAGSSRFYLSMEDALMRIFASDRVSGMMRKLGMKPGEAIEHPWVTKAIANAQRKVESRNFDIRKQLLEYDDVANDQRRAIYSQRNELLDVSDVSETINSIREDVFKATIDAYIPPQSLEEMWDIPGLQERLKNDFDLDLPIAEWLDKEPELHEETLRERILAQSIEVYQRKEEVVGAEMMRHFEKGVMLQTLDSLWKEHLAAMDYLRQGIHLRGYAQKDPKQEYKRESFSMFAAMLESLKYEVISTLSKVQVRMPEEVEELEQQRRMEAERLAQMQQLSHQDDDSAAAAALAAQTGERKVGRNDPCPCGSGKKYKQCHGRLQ
# Sequence of Sialic acid-binding Ig-like lectin 9 (Homo sapiens) (Q9Y336 whole entry): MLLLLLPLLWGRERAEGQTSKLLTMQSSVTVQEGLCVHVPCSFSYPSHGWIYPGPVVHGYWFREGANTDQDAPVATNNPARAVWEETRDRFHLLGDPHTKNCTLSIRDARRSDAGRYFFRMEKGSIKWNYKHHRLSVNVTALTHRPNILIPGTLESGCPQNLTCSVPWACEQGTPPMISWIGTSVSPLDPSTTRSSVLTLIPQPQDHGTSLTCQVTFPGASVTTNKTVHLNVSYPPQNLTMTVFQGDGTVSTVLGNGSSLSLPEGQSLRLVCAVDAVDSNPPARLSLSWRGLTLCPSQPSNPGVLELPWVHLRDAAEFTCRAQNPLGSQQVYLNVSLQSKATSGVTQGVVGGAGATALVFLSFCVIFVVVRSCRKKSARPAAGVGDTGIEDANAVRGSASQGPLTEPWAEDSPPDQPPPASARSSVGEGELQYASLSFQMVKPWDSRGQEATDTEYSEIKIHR
Compound,Percent Effect [1] [%],Percent Effect [2] [%],Percent Effect [3] [%],Percent Effect [4] [%],Percent Effect (Trypanosoma cruzi) [%],Percent Effect [5] [%],Percent Effect [6] [%],Percent Effect (Homo sapiens) [%],Percent Effect [7] [%],Percent Effect [8] [%],Percent Effect [9] [%]
CC(C)c1nnc2n1CCN(C(=O)c1ccc(-n3cnnc3)cc1)C2,-9.19,-10.4,-7.99,-9.83,8.13,-7.79,13.5,0.957,5.71,18.8,-23.7
COc1ccc(CNC(=O)Nc2cccnc2N2CCCC2)cc1O,-2.46,16.2,-3.7,16.1,4.81,-7.62,1.62,7.88,2.46,16.1,-7.7
Cc1cc(S(=O)(=O)N2CCCc3cc(F)cc(F)c32)sc1C(=O)O,-9.52,-2.67,2.83,0.801,-6.33,-2.6,9.59,7.51,-14.8,-18.5,-5.34
NC(=O)C1CN(C(=O)Nc2ccccc2N2CCCCCC2)CCO1 (stereo not given),-6.93,-48.6,-3.8,9.74,6.96,-3.88,4.31,11.3,1.98,15.8,-1.09
NC(=O)C1CCN(C(=O)Cn2nc(-c3ccccc3)oc2=O)C1 (stereo not given),-4.97,7.79,1.04,8.76,2.46,-13.8,8.82,-30.7,2.15,13.6,-0.676
Fc1cccc(-c2nc(CN3CCOC(Cn4cccn4)C3)co2)c1 (stereo not given),-5.98,2.7,-6.81,3.19,-2.36,4.81,4.68,-1.08,7.39,6.17,-3.05
CCC1c2cccn2CCN1C(=O)c1ccc2nonc2c1 (stereo not given),-6.68,-1.39,-3.32,-10.2,-3.79,0,11.6,-4.01,3.16,-2.56,2.02
Cn1cnnc1C1CCCN(C(=O)NCCNc2ccccn2)C1 (stereo not given),-5.92,18.2,3.59,4.46,0.881,6.53,9.78,4.54,7.62,18.8,-9.77
Cc1cnn(C2CCCN(C(=O)Cc3cn4ccccc4n3)C2)c1 (stereo not given),-5.24,19,-2.41,-0.453,-0.103,-1.5,11.8,4.05,1.04,17.7,-26.5
CN(CCN1CCCCCC1)C(=O)c1cc(CN2CCC(O)CC2)on1,-4.14,2.74,-1.87,-2.01,2.74,0.909,13.3,-3.45,8.6,15,-2.4
CCn1c(C(=O)N2CCN(CC(C)O)CC2)cc2ccccc21 (stereo not given),-8.12,7.79,-6.74,7.69,10.1,-1.78,6.42,-0.229,3.88,21.9,-10.6
CN(CCO)C[C@@H]1CN(C(=O)c2c(F)cccc2Cl)C[C@@H]1CO,-3.86,0,1.2,6,-2.06,2.76,15.6,9.06,3.23,3.7,-2.59
c1cnn(C2CN(Cc3nc(-c4ccsc4)no3)C2)c1,-3.15,-10.5,-7.01,2.96,8.27,1.15,12.7,-0.515,4.41,12.2,-4.96
CCc1ccc(S(=O)(=O)Nc2cc(C(=O)O)c(F)cc2F)s1,-10.3,2.63,-14.5,19.8,9.99,1.08,6.51,4.81,2.46,16.1,-10.2
O=C(NCC(O)c1ccc(F)c(F)c1)c1cccnc1O (stereo not given),-0.608,13.7,1.02,2.28,-0.198,-4.39,24.9,3.44,10.4,21,-4.53
O=C1NC(c2ccccc2)=N[C@@]12CC[C@@H]1CN(Cc3ccco3)C[C@@H]12,-0.246,5.33,1.87,-5.18,2.32,-47.5,-0.513,4.89,2.08,-5,-2.32
CCn1cc(C(=O)NC2CCN(S(C)(=O)=O)CC2)c2ccccc21,-3.22,16.2,-3.16,22.3,4.01,0.248,5.41,6.18,2.15,16.1,-6.57
O=C1CC[C@H]2[C@H](CCN2C(=O)C2CCCO2)N1CCN1CCCC1 (stereo not given in full),1.49,1.33,6.35,-1.83,0.393,-3.7,10.7,-5.66,2.12,0,-4.01
COCC(=O)N1CCCC2(CCN(c3ccsc3)C2=O)C1 (stereo not given),-5.59,2.67,5.83,-0.603,-1.18,-0.699,-5.73,26.1,0,-1.28,4.35
CCS(=O)(=O)N1CCC(c2cc3n(n2)[C@@H](C(F)(F)F)C[C@@H](C)N3)CC1,-3.21,9.46,-29.7,-2.76,-4.15,2.09,4.37,11.3,-1.07,6.49,-7.22
